Results reported in PubChem BioAssay (NCI).
This is part of a sample that, as a whole, favours compounds with a hit. Of some 83,000 tested, about 20% had one in any assay.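 Cell lines were cultured in 96-well plates, exposed to a single compound concentration, and assessed for percent growth 48 hours later.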 Unmarked numbers belong to inactive results. Activity calls are given as the source filed them. Rule for the calls: active = growth percent below 10; inactive = the rest.

Key:
Test in all cases: NCI-60 one-dose screen, 48 h (100 = growth as untreated, 0 = no growth, -100 = all killed)
Conditions in all cases: 10 µM
NCI-H23 lung = tested on: NCI-H23 lung
NCI-H226 lung = tested on: NCI-H226 lung
NCI-H322M lung = tested on: NCI-H322M lung
HOP-62 NSCLC = tested on: HOP-62 NSCLC
NCI-H460 lung = tested on: NCI-H460 lung
NCI-H522 lung = tested on: NCI-H522 lung
A549/ATCC NSCLC = tested on: A549/ATCC NSCLC
786-0 renal = tested on: 786-0 renal
COLO 205 colon = tested on: COLO 205 colon
DU-145 prostate = tested on: DU-145 prostate

| Compound | growth (NCI-H23 lung) | growth (NCI-H226 lung) | growth (NCI-H322M lung) [%] | growth (HOP-62 NSCLC) | growth (NCI-H460 lung) | growth (NCI-H522 lung) | growth (A549/ATCC NSCLC) | growth (786-0 renal) | growth (COLO 205 colon) | growth (DU-145 prostate) |
| --- | --- | --- | --- | --- | --- | --- | --- | --- | --- | --- |
| Nc1ncn([C@@H]2O[C@H](CO)[C@@H](O)[C@H]2O)c(=O)n1 | 37.2% | 45.9% | 15.9 | 2.42% (active) | -1.73% (active) | 4.49% (active) | 16.5% | 23.8% | 6.61% (active) | 11.5% |
| N=c1c2c(-c3ccccc3)c(-c3ccccc3)n(Cc3ccccc3)c2ncn1CCCO | 45.7% | 46.1% | 34.4 | 52.9% | 8.17% (active) | 27.8% | 17.3% | 48.3% | -5.84% (active) | 34.5% |
| Cc1ccc(-c2nc(/C=C3/C(=O)N(C)c4ccc(F)cc43)c3ccccn23)cc1 | 86.5% | 106% | 103 | 77.9% | 96.7% | 60.5% | 94.1% | 107% | 120% | 99.3% |
| COc1cc(-c2cc(-c3cc4c([nH]c5ccccc54)c(-c4cc(OC)c(OC)c(OC)c4)n3)cc(-c3ccccc3)n2)cc(OC)c1OC | 69.1% | 77% | 95 | 78% | 64.8% | 43.4% | 42.8% | 79.6% | 84.8% | 97.5% |
| C/C(N)=C(\C#N)C(=O)c1ccccc1 | 104% | 98% | 107 | 105% | 103% | 96.6% | 97.6% | 106% | 105% | 110% |
| O=C1Nc2ccc(Cl)cc2/C1=C\c1c(-c2ccc(Cl)cc2)nc2sc(C3CC3)nn12 | 67% | 29.7% | 61.3 | -0.353% (active) | 51.4% | 42.9% | 56.4% | 31.8% | 71.9% | 59.2% |
| COc1ccc(-c2nn(-c3cccc(NC(=O)c4ccc5c(c4)OCCO5)c3)cc2-c2ccncc2)cc1Cl | 45.9% | 47.6% | 54.4 | 30.9% | 9.42% (active) | -32.2% (active) | 18.7% | 14.7% | -6.14% (active) | 39.8% |
| O=C(CC(c1ccccc1)N1CCOCC1)c1ccccc1 (stereo not given) | 83.3% | 90.8% | 96.9 | 88.2% | 106% | 88.5% | 97.4% | 80.9% | 116% | 80.3% |
| Nc1nc(Nc2ccccc2)n[nH]1 | 94.7% | 96.8% | 108 | 92.3% | 108% | 17.7% | 34.8% | 101% | 114% | 117% |
| c1ccc(CNc2ncnc3scc(-c4cccs4)c23)nc1 | 53.5% | 68.1% | 86.3 | 65% | 77.4% | 60.4% | 56.6% | 79.6% | 89.7% | 92.1% |
| Nc1nc(N)c2c(ccc3nccc32)[nH]1 | 50% | 123% | 61 | 74.8% | 20% | 37.9% | 2.16% (active) | 35.8% | 71.4% | 62.2% |
| COc1cc(C)ccc1C(=O)c1ccc(C)cc1OC | 48.6% | 62.9% | 44.5 | 27.7% | 5.93% (active) | -6.71% (active) | 26.9% | 48.7% | -24.9% (active) | 0.538% (active) |
| COc1ccc(OC)c(NC(=O)c2sc3nc4c(cc3c2N)C(=O)CCC4)c1 | 78.5% | 88.6% | 75.9 | 94% | 37.4% | 60.6% | 39% | 95.4% | 34.1% | 113% |
| COc1cc2c(cc1OC)N(CCO)C1=C(C(=O)OC1)C2c1ccc(Cl)c(Cl)c1 (stereo not given) | 104% | 103% | 95.2 | 98% | 104% | 77.4% | 98.6% | 93.5% | 116% | 109% |
| Cc1occc1-c1nnc(SCC(=O)c2ccc(NC(=O)CC(C)C)cc2)o1 | 110% | 109% | 106 | 99.6% | 108% | 81.9% | 87.7% | 96.3% | 110% | 109% |
| N#Cc1ncc(-c2cc(F)c(F)c(F)c2)c(NC2CCCCCC2)n1 | 92.9% | 94.6% | 105 | 100% | 95.7% | 94.8% | 95.8% | 101% | 88.5% | 108% |
| COc1ccc(/C=C/C(C)=N/OCC(=O)O)cc1 | 103% | 99.6% | 106 | 105% | 108% | 92.8% | 102% | 98.1% | 98.9% | 104% |
| COc1cc2cc3c(nc2cc1OC)CCN3Cc1ccc(NC(=O)Nc2ccc(F)cc2F)cc1 | 71.5% | 79.4% | 84.8 | 105% | 97.6% | 63% | 69.4% | 70.4% | 90.9% | 91.2% |
| COc1cc([C@@H]2c3cc4c(cc3C(Br)[C@H]3COC(=O)[C@H]23)OCO4)cc(OC)c1OC (stereo not given in full) | 4.09% (active) | 97.8% | 42.2 | -13% (active) | -50.8% (active) | -46.5% (active) | -24% (active) | 9.16% (active) | -88.4% (active) | -82.4% (active) |
| N=c1nc(N)ncn1-c1ccccc1 | 93.1% | 89.9% | 108 | 92.9% | 106% | 83.1% | 92.4% | 98% | 101% | 112% |
| COc1cccc(Cn2c(-c3nonc3N)nc3ccccc32)c1 | 24.2% | 49.2% | 38.8 | 29.9% | 6.52% (active) | -18.4% (active) | 16.4% | 36.9% | -53.3% (active) | 4.99% (active) |
| O=C(CNC(=O)OCc1ccccc1)NCC(=O)Oc1ccc([N+](=O)[O-])cc1 | 102% | 99% | 107 | 107% | 101% | 89.6% | 23.6% | 103% | 99.2% | 111% |
| CC/C(=C(/c1ccc(OCCN(C)C)cc1)c1ccc(OC(=O)CCC(=O)c2c(C)[nH]c(/C=C3\N=C(c4ccc[nH]4)C=C3OC)c2C)cc1)c1ccccc1 | 52.3% | 23.4% | 75.3 | 28% | 51% | -0.572% (active) | 11% | 21.4% | 28.3% | 21.4% |
| COc1cc(Cl)cc(-c2nn(-c3cccc(NC(=O)Nc4cc(C(F)(F)F)cc(C(F)(F)F)c4)c3)cc2-c2ccncc2)c1 | -6.14% (active) | -5.97% (active) | 11 | -41.1% (active) | 0.241% (active) | -15.6% (active) | 5.14% (active) | -26.9% (active) | -64% (active) | 13.1% |
| Clc1ccc(Nc2ccnc(NCCNc3ccnc4cc(Cl)ccc34)n2)cc1 | 47.6% | 63.3% | 20.1 | 66.7% | 7.77% (active) | -34.5% (active) | 10.8% | -62% (active) | -91% (active) | 36% |
